Compound activity as filed in PubChem BioAssay.
CCHF vOTU inh: CCHFV vOTU protease inhibition; Pep-AMC fluorescence; inhibition, % at 11.5 µM; actives 0.55% (n = 370,000); AID 651958; in the data active = inhibition above about 30%; also: 0% = vehicle wells with enzyme and 100% = no enzyme wells
SSB-PriA inh: inhibitors of Klebsiella pneumoniae PriA binding to SSB C-terminal tail. inhibition, % at 33 µM. AlphaScreen SSBct-PriA binding, biotinylated peptide. AID 1272365. actives 0.6% (n = 430,000); in the data active = inhibition mostly above about 37%, no sharp cut-off; inactive = mostly below about 20%;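 also: plate controls were negative control peptide for no effect and reference peptide for full effect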
Sa RN4220 lethal: S. aureus RN4220 growth inhibition. OD600, 16 h. inhibition, % (concentration not given with the values). actives 0.33% (n = 330,000); in the data active = inhibition above about 85%;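 also: plate controls were untreated cells for no effect and reference antibiotic for full effect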
ugtP null kill: compounds lethal to S. aureus RN4220 ugtP deletion mutant | OD600 growth, 16 h | growth inhibition, % (concentration not given with the values) | actives 0.54% (n = 330,000) | AID 1259309; in the data active = growth inhibition above about 68%;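 also: plate controls were untreated wells for no effect and antibiotic for full effect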
Mtb hypoxia rep: inhibitors of hypoxia-regulated fluorescent reporter in Mycobacterium tuberculosis; M. tuberculosis hypoxia-regulated fluorescent reporter, fluorescence; fluorescence inhibition, % (no concentration beside the values); actives 0.1% (n = 300,000); in the data active = fluorescence inhibition mostly above about 23%, no sharp cut-off; inactive = mostly below about 17%
Starred values were filed as active, the others as inactive; ! = a repeat was not active. Sampled rows, rich in hits. Any-hit rate of the full collection: about 1.4%.

How did O=C(/C=C/c1ccccc1)N1CCC(c2nnc(-c3ccco3)o2)CC1 do in these assays?
SSB-PriA inh: -4.0

Results for CCc1nc2sc(C(c3cccc(C(F)(F)F)c3)N3CCN(C(C)=O)CC3)c(O)n2n1 (centres undefined) ?
SSB-PriA inh: 6.0

Results for Cc1ccc(NC(=S)NC(=O)C2CCCC2)c(Br)c1 ?
CCHF vOTU inh: 4.9; SSB-PriA inh: 3.9; Sa RN4220 lethal: 6.8; ugtP null kill: 93.1*; Mtb hypoxia rep: -6.0

Results for COc1ccc(NC(=O)CON=CC(=O)Nc2ccc(C)cc2)c(OC)c1 ?
CCHF vOTU inh: -0.7; SSB-PriA inh: -8.6; Sa RN4220 lethal: 3.9; ugtP null kill: 7.3; Mtb hypoxia rep: 25.8*

How did Cc1cccc([C@H]2NC(=O)NC3=C2C(=O)N(CCC2=CCCCC2)C3)c1 do in these assays?
SSB-PriA inh: 3.0

Results for Cc1ccn(-c2ccc(Nc3ccc(NC(=O)c4c(F)cccc4Cl)cc3)nn2)n1 ?
SSB-PriA inh: 39.0*

How did COc1ccc(Cl)cc1NC(=O)CS(=O)(=O)c1cn(CC(=O)N2CCOCC2)c2ccccc12 do in these assays?
SSB-PriA inh: -7.0

Results for COc1cccc(-c2coc3c(C)c4oc(=O)c(CC(=O)O)c(C)c4cc23)c1 ?
CCHF vOTU inh: -7.2; SSB-PriA inh: 16.4; Sa RN4220 lethal: 95.1*; ugtP null kill: 98.7*; Mtb hypoxia rep: 1.8

What do the screens show for `CC(C)N1CCc2c(sc(NC(=O)c3ccc(C(=O)c4ccccc4)cc3)c2C(N)=O)C1`?
CCHF vOTU inh: 9.6; SSB-PriA inh: 80.8*

Results for Cc1ccc(C)c2sc(N(CCCn3ccnc3)C(=O)Cc3ccc(F)cc3)nc12 ?
SSB-PriA inh: 33.0*

How did COc1ccc(C(c2c(C)[nH]n(-c3ccccc3)c2=O)c2c(C)[nH]n(-c3ccccc3)c2=O)cc1OC do in these assays?
CCHF vOTU inh: 84.2*; SSB-PriA inh: -1.8; Sa RN4220 lethal: 3.9; ugtP null kill: 3.2; Mtb hypoxia rep: 5.2

What do the screens show for `CC1CCC(C(C)C)C(OC(=O)Cn2c(-c3ccccc3)[n+](C)c3ccccc32)C1` (centres undefined)?
CCHF vOTU inh: 11.8; SSB-PriA inh: 4.7; Sa RN4220 lethal: 99.5*; ugtP null kill: 100.5*

Results for O=C(CNC(=O)c1ccccc1F)NN=Cc1ccc2c(c1)OCO2 ?
SSB-PriA inh: 13.3; Sa RN4220 lethal: 1.8; ugtP null kill: 8.8; Mtb hypoxia rep: -7.3

Results for CCCCCC1CC1C(=O)N/N=C/c1ccc(N(C)C)cc1 (centres undefined) ?
CCHF vOTU inh: -9.4

How did Cn1c(N2CCN(C(=O)OC(C)(C)C)CC2)nc2ccccc21 do in these assays?
SSB-PriA inh: -10.0

What do the screens show for `CCN(Cc1ccccc1)S(=O)(=O)c1ccc(C(=O)N(CCCN(C)C)c2nc3cc4c(cc3s2)OCO4)cc1`?
CCHF vOTU inh: 2.8; SSB-PriA inh: 34.7; Sa RN4220 lethal: 0.2; ugtP null kill: -5.2; Mtb hypoxia rep: 2.4

What do the screens show for `CCOc1ccc(NC=CC(=O)c2ccccc2)c([N+](=O)[O-])c1`?
SSB-PriA inh: 43.2*

What do the screens show for `CCN1CCCc2cc(CCNC(=O)c3ccc(Br)o3)ccc21`?
SSB-PriA inh: active!

How did CCOC(=O)N1CCC(NC(=O)CN(C)c2nc3c(Cl)cccc3s2)CC1 do in these assays?
SSB-PriA inh: -11.0

Results for COc1cccc(-c2coc3c(C)c4oc(=O)c(CCC(=O)O)c(C)c4cc23)c1 ?
CCHF vOTU inh: 19.5; SSB-PriA inh: -4.2; Sa RN4220 lethal: 100.4*; ugtP null kill: 100.4*; Mtb hypoxia rep: 6.4

How did O=S1(=O)Nc2c(ccc3cccnc23)-c2ccccc21 do in these assays?
SSB-PriA inh: 96.9*; Sa RN4220 lethal: 98.5*; ugtP null kill: 98.4*

What do the screens show for `CNS(=O)(=O)c1ccc(NC(=O)Cc2cccs2)cc1`?
SSB-PriA inh: 45.0*!

Results for COc1ccccc1-[n+]1c(C)cc(/C=C2\Sc3ccccc3N2C)cc1C ?
CCHF vOTU inh: 8.5; Sa RN4220 lethal: 99.9*; ugtP null kill: 100.4*

Results for COc1ccccc1C(=O)NCC(=O)NN=Cc1cc(Br)ccc1OCc1ccccc1 ?
SSB-PriA inh: -4.7; Sa RN4220 lethal: 1.8; ugtP null kill: -4.9; Mtb hypoxia rep: -7.3

How did Cc1ccc(NC(=O)c2ccccc2)cc1 do in these assays?
CCHF vOTU inh: -5.7; SSB-PriA inh: -3.2; Sa RN4220 lethal: 3.5; ugtP null kill: 5.9; Mtb hypoxia rep: 5.1

How did CC(=NNC(=O)C1CCCCC1)c1ccc([N+](=O)[O-])cc1 do in these assays?
SSB-PriA inh: -7.2; Sa RN4220 lethal: 3.0; ugtP null kill: 3.0; Mtb hypoxia rep: 9.7

What do the screens show for `Cc1nc2c(-c3ccccc3)c(C)[nH]n2c(=O)c1Cc1ccccc1`?
CCHF vOTU inh: 2.3; SSB-PriA inh: 9.0; Sa RN4220 lethal: 2.5; ugtP null kill: -7.1; Mtb hypoxia rep: 6.4

Results for O=C(OCC(=O)c1ccc(Cl)cc1Cl)c1ccccn1 ?
CCHF vOTU inh: 3.0; SSB-PriA inh: -4.7; Sa RN4220 lethal: 8.0; ugtP null kill: 9.7; Mtb hypoxia rep: 30.2*

What do the screens show for `O=C(c1cc2cc([N+](=O)[O-])ccc2s1)N(CCN1CCOCC1)c1nc2ccc(F)cc2s1`?
SSB-PriA inh: -5.0

What do the screens show for `O=C(c1ccccc1Cl)N1CCN(c2ccc(-n3cccn3)nn2)CC1`?
SSB-PriA inh: -30.0

Results for COc1ccccc1N1CCN(S(=O)(=O)c2ccc3c4c(cccc24)C(=O)N3)CC1 ?
CCHF vOTU inh: -10.8; SSB-PriA inh: 35.0*!; Sa RN4220 lethal: 2.6; ugtP null kill: 3.2; Mtb hypoxia rep: -1.1

What do the screens show for `O=C(NCc1cc(-c2ccco2)on1)c1ccc(Br)o1`?
SSB-PriA inh: 39.0*

What do the screens show for `Cc1[nH]c(=O)[nH]c(=O)c1CN1CCCCC1`?
SSB-PriA inh: 2.0

What do the screens show for `CC(=O)Nc1ccc(C(=O)/C=C/c2ccc(-c3ccccc3[N+](=O)[O-])o2)cc1`?
SSB-PriA inh: -1.0

What do the screens show for `CN1CCN(C(=O)CSc2cccc3cccnc23)CC1`?
SSB-PriA inh: 69.2

How did CCC(/C=C1\Sc2ccc(OC)cc2N1CC)=C\c1sc2ccc(OC)cc2[n+]1CCCS(=O)(=O)[O-] do in these assays?
CCHF vOTU inh: -8.8; Sa RN4220 lethal: 35.7; ugtP null kill: -18.1; Mtb hypoxia rep: 68.4*
